Compound activity from PubChem.
KDM5B inh: blocks human KDM5B histone demethylase activity; KDM5B demethylase, FDH-coupled NADH fluorescence (FDH is formaldehyde dehydrogenase); Potency, µM (top dose mostly 57.7 µM), actives largely listed as inhibitors; 220,000 compounds, 2.6% hits; AID 1347165; active means well fitted inhibition curve with a large enough effect; further: 0% is about no effect; nearly all actives have a fitted effect of over 70% in size
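Here, H3K4me3 peptide (12.5 µM in substrate mix) is demethylated by KDM5BΔAP, 200 nM final, after 10 min compound exposure. Formaldehyde product is coupled through FDH (0.25 U/mL in mix) to NADH fluorescence; 30-min ΔRFU feeds dose-response curves.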
Starred values were filed as active, the others as inactive. Shown is part of a subset that was picked to be rich in hits. Potency means the concentration at half of the fitted maximal effect.

What do the screens show for `COc1ccccc1-c1nc(C(=O)NCc2ccc3c(c2)OCO3)n2ccncc12`?
KDM5B inh: 32µM*

How did COc1cccc(N2CC(C(=O)NCc3ccc(C(F)(F)F)cc3)NC2=O)c1 (stereo not drawn) do in these assays?
KDM5B inh: inactive

What do the screens show for `CCc1noc(-c2ccn3c(CNC(=O)c4cc(F)ccc4Cl)nnc3c2)n1`?
KDM5B inh: 28µM*

What do the screens show for `CCC(CC)NC(=O)CCc1nc(C2CCCN2C(=O)NC(C)C)no1` (stereo not drawn)?
KDM5B inh: inactive

How did O=C(NC(c1ccc(Cl)cc1)c1cccnc1)C1CCCCC1 (stereo not drawn) do in these assays?
KDM5B inh: inactive

What do the screens show for `CN(C)[C@@H]1CN(C(=O)C2CC2)CC[C@]1(O)c1ccccc1`?
KDM5B inh: inactive

Results for Cc1nc2ccccc2nc1SC(C)C(=O)N(C)Cc1ccccc1 (stereo not drawn) ?
KDM5B inh: inactive

How did Cc1ccc(NC(=O)CSc2nc3ccccc3c(=O)n2CCn2cc(Cl)cn2)cc1 do in these assays?
KDM5B inh: inactive

How did CCCCn1c2ccc(F)cc2c2n[nH]c(=S)nc21 do in these assays?
KDM5B inh: inactive

Results for O=C(NCc1nnc2cc(-c3nc(C4CC4)no3)ccn12)c1ccc(F)cc1 ?
KDM5B inh: inactive

How did CC(=O)Nc1ccc(C(=O)N2CCC3(CC2)CN(C(=O)NC(C)C)Cc2ccccc2O3)cc1 do in these assays?
KDM5B inh: inactive

How did CCn1ccc(C(=O)N2CCCC(CN3CCC(C)CC3)CC2)n1 (stereo not drawn) do in these assays?
KDM5B inh: inactive

How did NC(=S)NCc1ccco1 do in these assays?
KDM5B inh: inactive

What do the screens show for `O=C(O)COc1ccc(-c2nccc3c2C(=O)N(Cc2c[nH]c4ccccc24)CC(COc2ccc(F)cc2F)O3)cc1` (stereo not drawn)?
KDM5B inh: inactive

What do the screens show for `Cc1ccc(F)c(OC2(C(=O)O)CCN(c3cnc4ccccc4n3)CC2)c1`?
KDM5B inh: 20µM*

What do the screens show for `c1cc(-c2cc3c(ccn3Cc3ccncc3)c(N3CCOCC3)n2)c2cc[nH]c2c1`?
KDM5B inh: 20µM*

How did O=[N+]([O-])c1cccc(-n2nc(-c3ccccc3)c3cnc4ccccc4c32)c1 do in these assays?
KDM5B inh: inactive

What do the screens show for `C[S+](=O)([O-])c1ccc(-c2nc(C(=O)NCc3ccc(F)cc3)n3ccncc23)cc1`?
KDM5B inh: inactive

How did O=C(c1cccnc1)N1CCCC(Cc2nc(C3CCOCC3)no2)C1 (stereo not drawn) do in these assays?
KDM5B inh: inactive

Results for CC(OC(=O)c1cc2ccccc2s1)C(=O)N1CCNC1=O (stereo not drawn) ?
KDM5B inh: inactive

What do the screens show for `Cc1ccc(NC(=O)CN(C)S(=O)(=O)c2cnc[nH]2)cc1`?
KDM5B inh: inactive

Results for Cc1cc(C)c2oc(=O)cc(CN3CCN(CCc4ccncc4)CC3)c2c1 ?
KDM5B inh: inactive

Results for O=C(CCC1CCN(C(=O)c2ccccc2)CC1)NCCc1ccncc1 ?
KDM5B inh: inactive

Results for O=C(NCc1ccc(C(F)(F)F)cc1)c1ccc(CN2CCCCC2)cc1 ?
KDM5B inh: inactive

How did COc1ccc(-c2cc(C(=O)NC3CCNCC3)c3c(C)nn(-c4ccccc4)c3n2)cc1 do in these assays?
KDM5B inh: 79µM*

How did Cc1cc(C)c(CNC(=O)c2cc(-c3cnn(C)c3C)cc3c2OCCN3C)c(=O)[nH]1 do in these assays?
KDM5B inh: 32µM*

How did c1ccc(CN2CCn3c(nnc3C3CCNCC3)C2)cc1 do in these assays?
KDM5B inh: 100µM*

How did COc1ccc(-c2c(-c3ccc(OCCN4CCOCC4)cc3O)n[nH]c2C)cc1 do in these assays?
KDM5B inh: inactive

How did Cc1ccc(C(=O)c2c(C)c(CCC#N)n3ccccc23)cc1C do in these assays?
KDM5B inh: inactive

What do the screens show for `Cc1ccc(C(=O)NC2CCCc3ccccc32)c(C)c1` (stereo not drawn)?
KDM5B inh: inactive

What do the screens show for `O=C(Nc1ccc(F)cc1Cl)c1nc2ccccc2nc1N1CCCCC1`?
KDM5B inh: inactive

Results for O=C1COc2ccc(-c3ccncc3)nc2CN1Cc1ccc(C(F)(F)F)cc1 ?
KDM5B inh: 40µM*

How did O=C(Cn1cccc1-c1nc(-c2ccc(F)cc2)no1)NC1CCCC1 do in these assays?
KDM5B inh: inactive

How did CCc1ccc(NC(=O)Cn2c(-c3cccc(Cl)c3)nc(C)c(CCO)c2=O)cc1 do in these assays?
KDM5B inh: inactive

Results for O=C(Nc1ccc(-c2cccc(F)c2)cc1)C1CCCN1Cc1cnc[nH]1 (stereo not drawn) ?
KDM5B inh: inactive

Results for Cc1cccc(N(CC(=O)Nc2ccccc2C(=O)NCC2CCCO2)S(C)(=O)=O)c1C (stereo not drawn) ?
KDM5B inh: inactive

Results for CC(Oc1ccccc1)C(=O)N1CCC(n2cc(-c3nc(-c4ccccc4)no3)nn2)CC1 (stereo not drawn) ?
KDM5B inh: inactive

What do the screens show for `Cc1ccn(CC(=O)N[C@@H]2CN(c3ncccn3)C[C@H]2CO)n1`?
KDM5B inh: inactive

Results for COc1ccc(CN(C)C2CCOc3ccccc32)cc1 (stereo not drawn) ?
KDM5B inh: inactive

How did COc1cc(CN2CCC(C)(c3noc(C4CCOCC4)n3)CC2)ccc1OC(C)C do in these assays?
KDM5B inh: inactive

What do the screens show for `OCC1CCCN(c2ccc(-c3nc(-c4cccc(C(F)(F)F)c4)no3)cn2)C1` (stereo not drawn)?
KDM5B inh: 28µM*

What do the screens show for `COc1ccc(-c2ccc3nnc(CNC(=O)C(C)Oc4cccc(Cl)c4)n3n2)cc1` (stereo not drawn)?
KDM5B inh: 28µM*

How did CCN(CC)C(=O)C(NC(=O)c1ccc(C)cc1)C1CCN(C(=O)c2cccc(OC)c2)CC1 (stereo not drawn) do in these assays?
KDM5B inh: inactive

How did COc1cccc(CNC(=O)CSc2nnc(C)n2C2CC2)c1 do in these assays?
KDM5B inh: inactive

What do the screens show for `O=C(COc1ccccc1)N1CCc2c(n(Cc3cccnc3)n(-c3ccccc3)c2=O)C1`?
KDM5B inh: inactive

How did CC(=O)NCCNC(=O)CCc1ncc(-c2ccc(Cl)cc2Cl)o1 do in these assays?
KDM5B inh: inactive

What do the screens show for `Cc1cccc(/C=C2\CCc3ccccc3C2=O)c1`?
KDM5B inh: inactive

What do the screens show for `COC(=O)CNC(=O)C12CC3CC(C)(CC(C)(C3)C1)C2`?
KDM5B inh: inactive

What do the screens show for `FC(F)(F)c1cc(-c2cccs2)nc(SCc2ccccc2)n1`?
KDM5B inh: inactive

What do the screens show for `CCOc1ccccc1CN(C)C1CCc2nn(CC3CC3)c(=O)n2CC1` (stereo not drawn)?
KDM5B inh: inactive

How did Cc1cc(C(=O)N/N=C/c2cccs2)cs1 do in these assays?
KDM5B inh: inactive

Results for Nc1ccc(C(=O)NCc2cccnc2)cc1 ?
KDM5B inh: inactive

Results for O=C(O)CCC(=O)N[C@H]1CCN2C(=O)c3cc(-c4cccs4)ccc3NC(=O)[C@H]12 ?
KDM5B inh: 35µM*

What do the screens show for `COc1ccc(C(=O)NC2(C(F)(F)F)NC(=O)N(c3ccccc3)C2=O)cc1OC` (stereo not drawn)?
KDM5B inh: inactive

What do the screens show for `COc1ccc(-c2nc(N3CCOCC3)cc3c2CN(Cc2ccccc2)C3=O)cn1`?
KDM5B inh: 35µM*

What do the screens show for `Cc1cccc(C(=O)N2CCC(Oc3ccccc3F)(C(=O)O)CC2)c1`?
KDM5B inh: inactive
